Shown are actives, neighbours in structure and some others; about 32% of the full set was active somewhere.
PostGolgi ctrl – growth inhibition of yeast control strain, primary screen, counter-screen for post-Golgi transport modulator project; efflux-deficient yeast background strain, growth absorbance A615, 16 h; inhibition, % at 10 µM; actives 5% (n = 98,000); AID 738, 2007
PostGolgi yeast – phenotypic screen on post-Golgi transport, primary screen | post-Golgi transport phenotypic cell assay | inhibition, % at 10 µM | actives 0.9% (n = 98,000) | AID 739, 2007;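 further: yeast cells grown in 1536-well plates; yeast grown about 18 h at 30C before absorbance read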
CYP2C9 inh – blockers of cytochrome P450 2C9 activity – biochemical, luminescence, ADME assay, primary screen. P11712. actives 20% (n = 96,000). inhibition, % at 5 µM. CYP2C9 Supersomes, luciferin-H conversion;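 active means blocking of liver enzyme CYP2C9 beyond about 50% at 5 µM, limit read from the data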
CYP2C19 act – human CYP2C19 activators, primary screen, biochemical, luminescence. Cytochrome P450 2C19 (Homo sapiens), P33261. recombinant CYP2C19, luciferin-H EGE luminescence; stronger effect = higher value; 0 = fully inhibited enzyme, 1 = untreated enzyme. activation factor at 5 µM. 96,000 tested, under 10 active;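 active means activation factor of at least 2 at 5 µM in the primary screen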
Target sequence (P33261 whole entry, looked up): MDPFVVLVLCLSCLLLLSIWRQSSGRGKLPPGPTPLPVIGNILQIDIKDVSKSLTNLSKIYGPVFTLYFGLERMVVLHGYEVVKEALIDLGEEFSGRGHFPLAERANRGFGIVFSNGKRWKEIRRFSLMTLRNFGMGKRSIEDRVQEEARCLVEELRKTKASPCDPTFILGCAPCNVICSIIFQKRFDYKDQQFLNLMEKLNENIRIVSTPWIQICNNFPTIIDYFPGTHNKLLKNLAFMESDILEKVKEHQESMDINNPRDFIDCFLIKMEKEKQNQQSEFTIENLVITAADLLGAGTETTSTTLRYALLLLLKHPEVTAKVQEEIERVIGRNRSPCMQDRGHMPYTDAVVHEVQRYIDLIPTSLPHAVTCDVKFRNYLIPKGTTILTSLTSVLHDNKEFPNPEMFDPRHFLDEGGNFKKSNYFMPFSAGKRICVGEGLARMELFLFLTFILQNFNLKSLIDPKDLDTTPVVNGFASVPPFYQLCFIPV
CYP2C9 activ – human CYP2C9 activators, primary screen, biochemical, luminescence; recombinant CYP2C9, luciferin-H conversion; stronger effect = higher value; factor 1 = untreated enzyme, 0 = blocked; activation factor at 5 µM; actives 1.4% (n = 96,000); Cytochrome P450 2C9 (Homo sapiens), P11712; AID 1024, 2008;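 active means activation factor of 2 or more for CYP2C9 at a 5 µM dose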
CYP2C19 inh – blockers of cytochrome P450 2C19 activity – biochemical, luminescence, ADME assay, primary screen; P33261; CYP2C19 Supersomes, luciferin-H EGE luminescence, 30 min; inhibition, % at 5 µM; actives 21% (n = 96,000); AID 778, 2007;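 active means CYP2C19 inhibition above a set limit at 5 µM in the primary screen, cut at about 50% in these data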
Numbers stand for hits; i = inactive; nt = no result given. Unless noted, no stated cut-off is given here; in the data, active means inhibition above about 30%; inactive means the rest.

SMILES	PostGolgi ctrl	PostGolgi yeast	CYP2C9 inh	CYP2C19 act	CYP2C9 activ	CYP2C19 inh
Cc1cc(NC(=O)CSc2nc3ccccc3c(=O)n2C2CCCC2)no1	i	i	i	i	i	i
Cc1ccc(C(=O)NC(=S)Nc2cc(-c3nc4ccccc4s3)ccc2C)cc1	i	i	i	i	i	i
Cn1cccc1Cc1nnc(SCC(=O)NCc2ccco2)n1CCc1ccccc1	i	i	i	i	i	57.8
O=S(=O)(c1ccc(F)cc1)N1CCC(O)(c2ccc3c(c2)OCO3)CC1	i	i	i	i	i	71
COC(=O)c1ccc(NC(=O)CN(c2ccc(C)cc2)S(=O)(=O)c2c(C)nn(C)c2C)cc1	i	i	i	i	i	i
COc1ccc(S(=O)(=O)NCC(c2cccnc2)N2CCN(c3ccccc3OC)CC2)cc1C (centres undefined)	i	i	i	i	i	73.5
O=C(COC(=O)c1cccs1)NCc1ccccc1	i	i	i	i	i	92
Nc1cc(=O)[nH]c(=O)n1Cc1ccco1	i	i	i	i	i	i
c1ccc2c(N3CCOCC3)nc(-c3ccncc3)nc2c1	i	i	nt	nt	nt	nt
CCn1cc(SCC(=O)N2CCc3ccccc32)c2ccccc21	i	i	60	i	i	61
CCOc1ccc(NC(=O)N2CCC(c3ccc(C)cc3)C2)cc1 (centres undefined)	36.0	i	i	i	i	i
Cn1nnnc1SCCNC/C=C/c1ccccc1	i	i	i	i	i	80
CCOc1ccccc1N1CCN(C2=C(NS(=O)(=O)c3cccs3)C(=O)c3ccccc3C2=O)CC1	i	i	100	i	i	92
COC(=O)c1cccc(NC(=S)NCc2ccc(Cl)cc2)c1	45	i	i	i	i	i
CCOC(=O)CNC(=O)CN1CCCN(S(=O)(=O)c2ccc(Br)s2)CC1	i	i	i	i	i	i
Cc1ccnc(NC(=O)c2cccc(NS(=O)(=O)c3ccccc3C)c2)c1	i	i	i	i	i	52
COc1ccc(S(=O)(=O)N2CCN(c3nc4ccccc4nc3-n3nc(C)cc3C)CC2)cc1	i	i	58.9	i	i	i
CCn1c(COc2ccc3c(c2)OCO3)nnc1SCC(=O)c1ccc(Cl)cc1	i	i	51	i	i	i
C/C=C/c1ccc(OCCCNC2CCCC2)c(OC)c1	i	i	i	i	i	i
COc1cc(C(=O)Oc2cccc(Nc3ncnc4ccccc34)c2)cc(OC)c1OC	i	i	63.1	i	i	i
COc1ccc(N/C=C(/C(C)=O)c2ccccc2)cc1	i	i	90	i	i	89
CCOC(=O)c1cc(NC(=O)Nc2ccccc2OC)c(C)nc1C	i	i	i	i	i	i
COCCn1c(SCC(=O)c2[nH]c(C)c(C(C)=O)c2C)nc2ccccc21	i	i	78	i	i	95
Cc1ccc(SC(C)C(=O)N2CCCC2)cc1 (centres undefined)	i	i	i	i	i	76
O=C(NCc1ccc(Cl)cc1)c1noc2c1CCCCC2	i	i	i	i	i	i
SMILES	PostGolgi ctrl	PostGolgi yeast	CYP2C9 inh	CYP2C19 act	CYP2C9 activ	CYP2C19 inh
CN(Cc1ccccc1)c1oc(-c2ccco2)nc1C#N	i	i	62	i	i	59
CCNc1ccc(C(=O)OCC)cc1NC(=O)c1cc(S(=O)(=O)N2CCOCC2)ccc1C	i	i	53.5	i	i	88.1
O=C(CSc1nc(-c2ccncc2)nn1CC(=O)N1CCCCC1)NC1CCCC1	i	i	79	i	i	64
CCOC(=O)C1=C(N2CCCCC2)c2cc3c(n2C1=O)CCCC3	33	i	i	i	i	i
Cc1cc(C)n(-c2nnc(C)n2/N=C/c2cc(Br)ccc2OCc2ccccc2)n1	i	i	i	i	i	i
CCc1nc(OCc2ccccc2)c2sc3nc4c(cc3c2n1)COC(C)(C)C4	i	i	i	i	i	i
COc1ccc(-c2c(C)nn3c(N4CCN(Cc5ccccc5)CC4)cc(C)nc23)cc1OC	i	i	84.9	i	i	67.8
Cc1c(-c2nc(N)nc(Nc3ccc(F)cc3)n2)oc2ccccc12	39.9	i	i	i	i	i
Cc1ccc(-c2cc(-c3ccccc3)c3c(N)c(S(C)(=O)=O)sc3n2)cc1	31.1	i	57.7	i	i	i
CCCCc1c(O)nc(SCC(=O)NC(C)(C)C)n(-c2ccccc2C)c1=O	i	i	i	i	i	i
Cc1cccc(NC(=S)N(C)C2(c3ccccc3Cl)CCCCC2=O)c1 (centres undefined)	i	i	68	i	i	97
CCCCC(=O)N(CCOC)c1nnc(-c2ccc(OC)cc2)s1	i	i	i	i	i	i
CCCCN(C)Cc1c(C)[nH]c2ccc(OCC)cc2c1=O	i	i	i	i	i	i
Cc1c(C(=O)NC2=NCCS2)oc2ccccc12	i	i	i	i	i	61
CCCC1=C(C(=O)OCC)C(c2cc(Cl)cc(OC)c2OCC(=O)OCC)NC(=O)N1 (centres undefined)	i	i	87.5	i	i	i
O=P(O)(CCCCP(=O)(O)CCc1ccccc1)CCc1ccccc1	nt	nt	i	i	i	i
Cc1ccc(-c2cc(C)nc3nc(N)nn23)cc1	i	i	i	i	i	i
O=S(=O)(c1ccccc1)c1ccc(NCc2ccco2)cc1	i	i	i	i	i	67.0
O=C(c1ccccc1)c1cc(-c2ccccc2)on1	i	i	i	i	i	51
Cc1ccc(S(=O)(=O)N2CC(=O)Nc3ccccc32)cc1	i	i	i	i	i	i
O=C(CCCOc1ccccc1)Nc1nncs1	i	i	82.6	i	i	97.0
CC(C(=O)NCC1(c2ccccc2)CCCC1)N1CCCC1 (centres undefined)	i	i	i	i	i	i
CSc1nsc(SCC(=O)Nc2c(C)n(C)n(-c3ccccc3)c2=O)n1	i	i	i	i	i	i
CC(C)C(OC(=O)c1ccco1)C(=O)NC1CCCCC1 (centres undefined)	i	i	i	i	i	79.5
N#Cc1ccc(NC(=O)CCc2ccc(S(=O)(=O)N3CCOCC3)cc2)cc1	i	i	70.5	i	i	i
SMILES	PostGolgi ctrl	PostGolgi yeast	CYP2C9 inh	CYP2C19 act	CYP2C9 activ	CYP2C19 inh
C=COCCNC(=O)C1CC(=O)N(c2ccc(C)cc2)C1 (centres undefined)	i	i	i	i	i	i
COc1ccccc1/C=C/C(=O)NC(=S)N(C)C1CCCCC1	i	i	i	i	2.6	i
CC(=O)Nc1ccc(/C(C)=N/NS(=O)(=O)c2ccc(C)cc2)cc1	i	i	71.0	i	i	i
CCN(CC)S(=O)(=O)c1ccc(-c2nnc(SCc3nnc(-c4ccc(C)cc4)o3)o2)cc1	i	i	i	i	i	i
O=C(NNS(=O)(=O)c1ccccc1[N+](=O)[O-])c1ccc(O)cc1	i	i	68	i	i	i
CCSc1c(-c2ccccc2)nc2c(C)cccc2c1C(=O)O	i	i	78	i	i	i
CCOC(=O)c1ccc(NC(=O)NC2CC3CCC(C2)N3Cc2nnnn2C(C)(C)C)cc1 (centres undefined)	i	i	i	i	i	i
O=C1CCc2cc(S(=O)(=O)N3CCCC3C(=O)N3CCN(c4ccccc4F)CC3)ccc2N1 (centres undefined)	i	i	i	i	i	i

Source: PubChem (several laboratories)
